From ChEMBL document CHEMBL4513141, “CO-ADD screening of NIH (USA) - Clinical Collection” (2021)
Potency and affinity values are given separately.

tested on: Escherichia coli; details: Concentration 20 uM; ASSAY_TEST Inhibition of Bacterial Growth; detection method Absorption (OD600); MEDIA CAMHB; plate type 384well; NBS; CORNING #3640; time 18 hr

| SMILES | Inhibition |
| --- | --- |
| CC(=O)O.CNC(=N)NCCC[C@H](N)C(=O)O [TILARGININE ACETATE] | 6.22% |
| CS(=O)(=O)c1ccc(C2=C(c3ccccc3)C(=O)OC2)cc1 [ROFECOXIB] | -7.03% |
| CC1=C(CC(=O)O)c2cc(F)ccc2/C1=C\c1ccc([S+](C)[O-])cc1 (centres undefined) | 3.68% |
| C[C@]12CC[C@@H]3c4ccc(OS(=O)(=O)[O-])cc4CC[C@H]3[C@@H]1CCC2=O.[Na+] [ESTRONE SODIUM SULFATE] | 6.3% |
| Cc1onc(-c2ccccc2)c1-c1ccc(S(N)(=O)=O)cc1 [VALDECOXIB] | 4.49% |
| CS(=O)(=O)O.Oc1ccc(C2CNCCc3c2cc(O)c(O)c3Cl)cc1 (centres undefined) [FENOLDOPAM MESYLATE] | -0.49% |
| CS(=O)(=O)O.Cc1ccc(NC(=O)c2ccc(CN3CCN(C)CC3)cc2)cc1Nc1nccc(-c2cccnc2)n1 [IMATINIB MESYLATE] | 2.87% |
| COc1cc2nc(N(C)CCCNC(=O)C3CCCO3)nc(N)c2cc1OC (centres undefined) [ALFUZOSIN] | -0.93% |
| CCCCc1nc(Cl)c(CO)n1Cc1ccc(-c2ccccc2-c2nnn[n-]2)cc1.[K+] [LOSARTAN POTASSIUM] | 5.5% |
